Bioassay records: PubChem BioAssay, National Center for Advancing Translational Sciences (NCATS)
Hits are enriched below; roughly 9% of the tested compounds scored in any of these assays.
Luc counter = Kinase-Glo luciferase inhibition (counter-screen); hit rate 0.28% among 200,000; Potency, µM (top dose mostly 38.3 µM), for the others: at the top dose activity change, negative = inhibition, actives largely listed as inhibitors; Q27757; Kinase-Glo luciferase, ATP luminescence, 8 min; further: on the % scale 0 is the no-effect control and ±100 the full control effect; nearly all actives have a fitted effect of over 60% in size
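Compound is pinned into ATP-containing buffer (10 uM ATP, imidazole pH 7.2, 7 mM MgCl2). Kinase-Glo luciferase reagent is then added. Light output is recorded following an 8-min room-temperature incubation.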
Lamin A splicing = modulators of lamin A splicing; HeLa LMNA splicing GFP/RFP minigene ratio, 48 h; Potency, µM (highest dose often 46.1 µM), inactives show at the top dose ratio change, negative = inhibition, hits mostly inhibitors; hit rate 0.01% among 200,000; active means well fitted inhibition curve with a large enough effect in the signal ratio, with a control signal flat, not every such curve was filed as active; inconclusive means small, poorly fitted or top-dose-only effect, or effect the other way, or a change in a side signal; the % refers to the signal ratio; further: on the % scale 0 is the no-effect control and ±100 the full control effect
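S3 HeLa cells stably expressing lamin A-EGFP splicing minigene plus DsRed2, 600 cells/well, 48 h compound exposure at 37C. Laser-scanning cytometry; analysed as GFP (500-530 nm)/RFP (575-640 nm) total intensity ratio; 0.5% DMSO vehicle.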
ALDH1A1 inh = blocks purified human ALDH1A1 activity. Purified ALDH1A1, NADH fluorescence, propionaldehyde substrate. P00352. Potency, µM (top dose mostly 75.3 µM), for the others: at the highest dose activity, negative = inhibition, hits mostly inhibitors. hit rate 7.3% among 220,000; active means well fitted inhibition curve with a large enough effect, not every such curve was filed as active; inconclusive means small, poorly fitted or top-dose-only effect, or another doubt; inactive means no such curve, though single readings can be large or run the other way;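 further: plate controls were no enzyme wells and a reference inhibitor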
Target sequence (P00352 whole entry, looked up): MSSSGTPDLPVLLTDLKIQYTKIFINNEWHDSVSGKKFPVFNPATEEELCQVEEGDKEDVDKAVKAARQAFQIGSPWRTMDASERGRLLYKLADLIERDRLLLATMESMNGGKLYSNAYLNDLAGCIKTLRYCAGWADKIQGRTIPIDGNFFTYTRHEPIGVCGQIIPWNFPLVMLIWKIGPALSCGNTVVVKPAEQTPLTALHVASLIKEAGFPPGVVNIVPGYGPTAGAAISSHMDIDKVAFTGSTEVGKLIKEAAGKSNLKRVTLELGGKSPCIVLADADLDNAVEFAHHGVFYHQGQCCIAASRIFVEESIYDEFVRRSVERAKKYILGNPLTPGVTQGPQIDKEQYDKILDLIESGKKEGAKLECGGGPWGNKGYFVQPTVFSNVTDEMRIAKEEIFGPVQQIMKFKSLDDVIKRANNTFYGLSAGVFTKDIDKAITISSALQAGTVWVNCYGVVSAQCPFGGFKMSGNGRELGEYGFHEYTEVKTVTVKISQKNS
HPGD block = inhibitors of human 15-hydroxyprostaglandin dehydrogenase (HPGD); purified HPGD, NADH fluorescence kinetic, PGE2 substrate; AID 894; Potency, µM, for the others: top-dose activity change, negative = inhibition, usual class: inhibitors; P15428; hit rate 4.3% among 150,000; active means well fitted inhibition curve with a large enough effect, not every such curve was filed as active; inconclusive means small, poorly fitted or top-dose-only effect, or another doubt; inactive means no such curve, though single readings can be large or run the other way; further: on the % scale 0 is the no-effect control and ±100 the full control effect
Target sequence (P15428 whole entry, looked up): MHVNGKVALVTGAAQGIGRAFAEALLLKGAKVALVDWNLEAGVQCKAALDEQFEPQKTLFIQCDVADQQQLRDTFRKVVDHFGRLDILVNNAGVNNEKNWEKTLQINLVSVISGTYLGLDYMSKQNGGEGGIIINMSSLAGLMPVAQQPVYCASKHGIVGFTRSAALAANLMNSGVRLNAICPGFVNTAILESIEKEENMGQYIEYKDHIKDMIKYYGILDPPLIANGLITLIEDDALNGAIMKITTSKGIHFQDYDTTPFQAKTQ
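NADH formation kinetics: reaction with 30 uM PGE2 and 1 mM NAD+ (final), 20 nM enzyme, Tris-HCl pH 8 with Tween 20, after 15 min compound preincubation at room temperature. Fluorescence change, last versus first of five reads.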
HttQ103 aggreg = reduces HttQ103-GFP aggregates in PC12 cells. PC12 HttQ103-GFP aggregates, Acumen cytometry, 40 h. Potency, µM (series often up to 46.1 µM), inactives show at the highest dose activity change, negative = inhibition, usual class: inhibitors. hit rate 1.1% among 220,000. AID 1688; further: on the % scale 0 is the no-effect control and ±100 the full control effect; nearly all actives have a fitted effect of over 60% in size
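PC12/HTTQ103-GFP, ecdysone-inducible; teb 100 nM; cpd qHTS titration; GFP aggregates read on laser cytometer, Ex 488/Em 500-530 nm.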
HTT ATP protect = Huntington cell model cytoprotection by ATP luminescence; Potency, µM (series often up to 56.4 µM), for the others: cytoprotection (ATP increase), hits mostly activators; hit rate 0.14% among 230,000; PC12 HTT-Q103 induced, cytoprotection, ATP luminescence, 40 h; further: % of control where 0% means no effect; nearly all actives have a fitted effect of over 45% in size
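PC12 cells stably carrying ecdysone-inducible Htt exon 1 (Q103)–GFP were induced with 100 nM tebufenozide (final) alongside library compounds in a dose series. Cytoprotection was scored as retained ATP by ATPlite luminescence.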
An asterisk follows results filed as active; ? = inconclusive; . = no result given; [ ] = another dose, or the depositor's remark. Unless noted, the call rests on the fitted dose curve; in most records, active means well fitted curve in the direction sought with a large enough effect; inconclusive means small, poorly fitted or top-dose-only effect, or another doubt; inactive means no such curve, though single readings can be large; an effect the other way counts as inactive or inconclusive. Potency means the concentration at half of the fitted maximal effect.

SMILES | Luc counter | Lamin A splicing | ALDH1A1 inh | HPGD block | HttQ103 aggreg | HTT ATP protect
Cc1cccc(NC(=O)NCCc2ccc(Cl)cc2)c1 | 0% | 6%[46 µM] | 35µM* | . | 11%[9.22 µM] | -18%
COC(=O)c1c(-c2cccc(C)c2)csc1N | 0% | -11% | 16% | -27% | -29% | -12%
CC1CCCC/C1=N\NC(=S)NCCc1ccccc1 (stereo not given) | 0% | . | 14µM* | . | ? | ?
COc1ccc(NC(=S)NC23CN4CN(CN(C4)C2)C3)c(OC)c1 | -1% | . | 5% | . | -8% | -41%
Cc1ccc(C(=O)Nc2ccc(NC(=O)c3cccs3)cc2)cc1[N+](=O)[O-] | 1% | . | 11% | . | -9%[9.22 µM] | -6%[10 µM]
C=CCN1/C(=C(\C#N)C2=NS(=O)(=O)c3ccccc32)N(C)c2ccccc21 | -2% | -2% | -4% | 14µM* | -2% | 17%
CCOc1ccccc1NC=C1C(=O)OC2(CCCCC2)OC1=O | 1% | -7% | 0.71µM* | -4% | 10% | -2%
c1ccc(COc2ccc(Nc3ncnc4nc[nH]c34)cc2)cc1 | -7% | 21% | -14% | 16µM* | ? | -72%
N#Cc1cc2c(nc1SCC(=O)Nc1sc3c(c1C#N)CCC3)CCC2 | -1% | 17% | -13% | -24% | 10% | 4%
O=C1C=C(Nc2ccccc2)c2ccccc2C1=O | -13% | ? | 2% | . | 4.5µM* | -186%
O=C(O)c1ccc(CSc2nnc(COc3ccc(Cl)cc3Cl)o2)cc1 | 1% | 11% | ? | 5µM* | -9% | -24%
Cc1ccc(C)c(S(=O)(=O)N/N=C/c2cccnc2)c1 | 4% | -5% | 8.9µM* | -10% | 12% | 17%[10 µM]
COc1ccccc1-c1nc(C(N)=O)c2[nH]c(=O)n(-c3cccc(C)c3)c2n1 | 2% | 9% | ? | ? | 9% | 14%
CCOCCCNC(=O)C(NC(=O)CNC(=O)c1ccccc1)c1ccccc1 (stereo not given) | -2% | 3% | 13% | -8% | 10% | 18%
Cc1ccc(/C=N/NC(=O)c2ccc(Cn3cc([N+](=O)[O-])cn3)o2)cc1 | 10% | -5% | 7% | -15% | 29% | .
O=C(NC(=S)Nc1ccccc1)c1cc(-c2ccccc2)nc2ccccc12 | -5% | -31% | 1.3µM* | 20µM* | 5% | 23%
N#C/C(=C\c1c(N2CCCCC2)nc2ccccn2c1=O)C(=O)NCc1ccco1 | -5% | 0% | 28µM* | -27% | -25% | 10%[10 µM]
CCCCn1c(Cc2ccccc2)n[nH]c1=S | 9% | -12% | 14µM* | ? | -6% | -19%[10 µM]
CC(C)c1ccc(Oc2cccc(C(=O)/C(C#N)=C/N(C)C)c2)cc1 | 1% | 14% | -10% | 16µM* | 3% | -5%
COc1ccc(C2C=C(C34CC5CC(CC(C5)C3)C4)NC(=S)N2)cc1 (stereo not given) | 0% | ? | 4µM* | 0% | -16% | ?
N#Cc1nc(COc2ccccc2F)oc1NCc1ccc(F)cc1 | 1% | 6% | ? | 20µM* | 0% | -11%
COc1ccc(-n2ccnc2)cc1 | 0% | ? | 2% | . | -5% | 18%[10 µM]
Cc1ccc2cc(CN(CCN3CCOCC3)Cc3nnnn3Cc3ccco3)c(=O)[nH]c2c1C | 0% | -2% | 5µM* | -5% | 16% | -15%[10 µM]
CCOC(=O)C1=C(C)NC(c2ccccc2)=C(C(=O)OCc2ccc([N+](=O)[O-])cc2)[C@@H]1C#Cc1ccccc1 | -2% | . | -1% | -15% | . | -18%
CCCOc1ncnc2c1sc1nc3c(cc12)COC(C)(C)C3 | 1% | 1%[46 µM] | ? | . | -6%[9.22 µM] | 1%[10 µM]
SMILES | Luc counter | Lamin A splicing | ALDH1A1 inh | HPGD block | HttQ103 aggreg | HTT ATP protect
CC(OC(=O)c1ccco1)C(=O)NC1CCCCC1 (stereo not given) | -1% | -5% | 3% | 14µM* | 11%[9.22 µM] | -2%
Cc1ccccc1OCC(=O)N/N=C/c1ccc(N(C)C)cc1 | 0% | 12%[46 µM] | ? | . | 2% | 2%[10 µM]
CN1CCN(C(=S)NC(=O)c2ccc(Cl)cc2)CC1 | 0% | 16%[46 µM] | 18µM* | . | -1%[9.22 µM] | -4%[10 µM]
CC1CCN(C(=O)c2ccc3c(Cl)c4c(nc3c2)CCCC4)CC1 | 2% | . | 4.5µM* | . | ? | -15%
O=C(Nc1ccccc1C(=O)N/N=C/c1ccco1)c1ccccc1 | ? | -2% | -4% | -21% | 4% | 21%[10 µM]
Cc1nn(Cc2ccccc2)c(C)c1C(=O)Nc1ccc(N2CCOCC2)cc1 | -7% | 6% | 9% | -12% | 11% | 2%
COc1ccc(C(=O)N(c2ccc(OC)cc2)S(=O)(=O)c2cccs2)cc1 | -4% | -8% | 5µM* | -12% | -14% | 26%[10 µM]
CCC1=C2CC[C@H]3C(=O)N(c4ccccc4)C(=O)[C@H]3[C@H]2[C@@]2(C)C(=O)N(Cc3ccccc3)C(=O)N2C1=O | -8% | . | 20µM* | -12% | . | -22%
CCN(CC)S(=O)(=O)c1ccc2oc(C(=O)NC3CCCc4ccccc43)c(C)c2c1 (stereo not given) | -1% | ? | 4% | -18% | 7% | -26%
Cc1ccc(-n2cccc2/C=C2/C(=N)N3C(=NC2=O)SN=C3S(C)(=O)=O)cc1 | -2% | ? | ? | . | 19% | -18%
C=CCN(CC=C)C(=S)NC(=O)c1ccc(OC)cc1 | -4% | ? | 15µM* | . | . | .
Cc1cccc(C)c1NC(=O)CSc1ncnc2nc[nH]c12 | 0% | -8% | 6% | -11% | -23% | 17%[10 µM]
O=C1CCC(=O)N1c1ccccc1-c1ccccc1 | 2% | 0% | 5% | -4% | -26% | -10%
O=C(NCc1ccncc1)c1ccc(Br)cc1 | -4% | 7% | 14% | -16% | -31% | -17%[10 µM]
N/C(Cc1cccc2ccccc12)=N\OC(=O)c1ccc(Br)o1 | -3% | . | 10µM* | . | 17% | -31%
COc1ccccc1-n1cc(-c2ccc([N+](=O)[O-])cc2)[nH]c1=S | . | . | 4% | . | 1%[9.22 µM] | 8%[10 µM]
CCNC(=O)/C(C#N)=C/c1c(N2CCOCC2)nc2ccccn2c1=O | 3% | -6% | ? | ? | 4% | 21%[10 µM]
COc1ccc(NC(=O)N2CCCC3(CCNCC3)C2)cc1 | -3% | . | 0% | -10% | . | 1.6µM*
COc1cccc(C2CCCN2Cc2nc(-c3cnccn3)no2)c1 (stereo not given) | -2% | 6%[46 µM] | -5% | . | 1%[9.22 µM] | 15%[10 µM]
CN(CC(=O)N1CCCCCC1)S(=O)(=O)c1cccc2cccnc12 | -4% | 0% | ? | -15% | 13% | -4%
CC[n+]1c(/C=C/N(C)c2ccccc2)oc2ccc(F)cc21 | 1% | ? | 14µM* | -3% | ? | 5%[10 µM]
Cn1c(N=Nc2ccccc2)nc2ccccc21 | 0.89µM* | ? | -6% | -22% | -20% | .
O=C1C2C3C=CC(C2C(=O)N1CCCO)C1C2C(=O)N(CCCO)C(=O)C2C31 (stereo not given) | 1% | 14% | 4.5µM* | -12% | -14%[9.22 µM] | 15%
CCCOc1ccc(N2C(=O)C3C(C(C)C)NC4(C(=O)c5ccccc5C4=O)C3C2=O)cc1 (stereo not given) | -1% | 1% | ? | -10% | 9% | 14%
